# Test results as given in ChEMBL document CHEMBL3988442, “University of Dundee, Small-Polar-MMV Screening Library” (2021).
# The campaign covered roughly 48,000 compounds. About 13,000 (27%) showed an effect of 50% or more. The list shows a part of the results.
# Test system: Wolbachia pipientis
# Assay: Anti-Wolbachia Cell-Based Screen
# Assay type: functional
# Design: scale not given: in the data most compounds retested in dose-response had high values
# Details: 5 µM
row,Structure (SMILES),Percent Effect
1,c1cncc(COCC2C[C@@H]3OCCN(Cc4cccnc4)[C@H]3C2)c1 (stereo partly drawn),111.6%
2,Cc1cnc(C)c(-c2cc(O)c3c(c2)CN(c2ncccn2)CCO3)n1,-18.62%
3,Cc1nc(N2CCCC(C)C2)nc2cc(S(C)(=O)=O)ccc12 (stereo not drawn),-6.696%
4,CCCc1noc(CN(C)C(=O)C2COc3ccccc3C2)n1 (stereo not drawn),-0.2082%
5,CCc1cc(NCCNC(C)=O)nc(N2CCCC2)n1,3.61%
6,COc1ccccc1CC1CCCN1C(=O)c1cn[nH]c1C (stereo not drawn),6.47%
7,CC(=O)N1CCCC1C(=O)N1CCC(=Cc2cccc(F)c2)CC1 (stereo not drawn),-11.75%
8,FC(F)Oc1ccc(NCc2nc(C3CC3)no2)c(OC(F)F)c1,6.863%
9,Cc1nc(CCNC(=O)c2cc(C(C)C)nn2C)sc1C,143.4%
10,Cc1cc(CN(C)Cc2ncc(C(C)(C)C)o2)no1,71.54%
11,CC(C)c1csc(C(=O)N(C)c2ccc(Br)cn2)n1,-10.23%
12,Cc1noc(C)c1CN1CC2(CCN(C(=O)c3cscn3)CC2)CC1=O,4.447%
13,Cn1ccc(CN2CCN(CC3CC3)CC2)cc1=O,107.4%
14,O=C(Cc1ccc2c(c1)OCC2)Nc1nc(C(F)(F)F)n[nH]1,131.9%
15,CC(C)c1nc(CN(C)C2CCN(CC(F)(F)F)C2)no1 (stereo not drawn),0.6339%
16,COCCN1CCO[C@@H]2CN(C(=O)COc3ccc(C)cc3)C[C@@H]2C1.O=C(O)C(F)(F)F,-10.88%
17,CCc1nc(C)c(-c2nccn2CC2CCCCO2)[nH]1 (stereo not drawn),-5.573%
18,CC(C)N1CCOC(CC(=O)N2CCCN(c3ccc(F)cc3)CC2)C1 (stereo not drawn),103.5%
19,CCCC(=O)N(C)c1cccc2ncccc12,-4.906%
20,COCCNc1nnc(-c2ccccn2)s1,158.8%
21,CCN1CCn2c(C)cnc2C12CCN(C(=O)NC)CC2.O=C(O)C(F)(F)F,106.5%
22,O=C(Cc1ccccc1O)NC1CCCN(c2ccccc2F)C1=O (stereo not drawn),90.3%
23,Cc1nc(N(C)C)ncc1C(=O)NCCc1csc(-c2cnccn2)n1,-3.2%

row,Structure (SMILES),Percent Effect
1,CC1=Nc2c(c(=O)[nH]n2C(C)C)C(c2cccs2)S1 (stereo not drawn),-8.42%
2,c1ccc(OCc2noc(CN3CCC(N4CCSCC4)CC3)n2)cc1,-5.795%
3,CC(C)n1cc(CN2CCCN(C(=O)c3nccnc3N)CC2)cn1,-14.33%
4,O[C@@H]1C[C@@H](c2nc(Cc3ccccc3)no2)N(CC2CC2)C1,3.423%
5,O=C(O)C(F)(F)F.c1csc(CN2CCC3(CCOCC3COCC3CC3)CC2)n1 (stereo not drawn),99.84%
6,O=C(c1csnn1)N1CCc2ccccc21,9.308%
7,CS(=O)(=O)NCCC(=O)N1CCC(Cc2ccc(CO)cc2)C1 (stereo not drawn),5.18%
8,COc1ccnc(N2CCN(C(=O)c3ccn(C)c(=O)c3)CC2)n1,101.7%
9,Cc1cccc(N2CCOCC3(C2)CN(c2cncnc2)C(=O)CO3)n1 (stereo not drawn),105.8%
10,CC(C)(C)C(=O)Cn1nc(-c2ccccc2F)ccc1=O,-0.9957%
11,COc1ccc(NC(=O)c2ccc[nH]2)c(N2CCN(C(C)=O)CC2)n1,6.635%
12,NC(=O)CCSCc1cc(Br)cc2cccnc12,-18.43%
13,Cc1ncc2c(n1)CN(CC(=O)Nc1c(C)nn(C)c1C)CC2,114.4%
14,Brc1ccc(CNCc2nnc3n2CCCCC3)s1.Cl,-9.966%
15,FC(F)(F)c1n[nH]c2c1CN(CCc1ccccn1)CC2,-4.323%
16,CCn1ncc2c1NC(=O)CC2c1cnc(NCc2ccccc2)nc1 (stereo not drawn),4.243%
17,CCC(C)(NCc1nnc(C(C)(C)C)o1)c1nccs1 (stereo not drawn),-1.916%
18,Cn1ccc(NC(=O)NC2CCCN(c3ccccc3Cl)C2=O)n1 (stereo not drawn),10.36%
19,O=c1cc(CNS(=O)(=O)C2CC2)nc2n1CCCNC2,10.88%
20,CSCCC1c2nc[nH]c2CCN1Cc1ccccc1C#N (stereo not drawn),-9.025%
21,CSc1nc2cc(C)n(CC(N)=O)c2c(=O)n1CC(C)C,0.2317%
22,O=C(c1ccccn1)N1C[C@@H]2CC[C@H](C1)N(C(=O)CCc1cccs1)C2,-9.254%
23,O=C1CN(c2ccc(CNC(=O)c3cccnc3O)cc2F)CCN1,-18.4%

row,Structure (SMILES),Percent Effect
1,Cc1cc(C2CCN(C(=O)c3cnn(C)c3)CC2)ccn1,94.31%
2,CCN(C(=O)NCc1ncc(C)c(OC)c1C)C(C)c1cccnc1 (stereo not drawn),-16.66%
3,O=C(NCCc1nnc[nH]1)Nc1cccc(SC(F)F)c1,-17.31%
4,O=C(NCc1cccs1)NCC1(O)CCc2ccccc2C1 (stereo not drawn),-8.141%
5,CN(C1CCN(c2ccccn2)CC1)S(=O)(=O)c1cccc(F)c1,13.53%
6,Cc1noc(C)c1CN1CCc2nn(C(C)C)c(=O)cc2C1,-7.391%
7,COCCC(=O)N(Cc1ccccn1)Cc1ccccc1C,13.85%
8,O=C(NCCn1ccnc1-c1cc2n(n1)CCNC2)c1ccc(F)cc1,10.43%
9,CC(C)CC(O)C1CCN(Cc2cnc(-c3cccs3)nc2)CC1 (stereo not drawn),3.832%
10,Cn1cc(CN2C[C@H]3CCC[C@@]3(COCC3CC3)C2)cn1.O=C(O)C(F)(F)F,101.6%
11,Cc1cc(C(=O)N2C[C@@H]3COC[C@]3(c3nnc(C(C)C)o3)C2)on1,3.18%
12,COc1cc2c(cc1OC)C(=O)C(Sc1nnnn1C)C2 (stereo not drawn),95.35%
13,COc1ccc(C(=O)NCC(c2cccn2C)N2CCCC2)c(OC)c1 (stereo not drawn),6.724%
14,O=C(c1cc(-c2ccco2)nc2c(Cl)cccc12)N1CCS(=O)(=O)CC1,-1.812%
15,CC1=C(C#N)C(=O)NC(=O)/C1=C\c1c(C)nn(-c2ccc(C)cc2)c1O,117.9%
16,COc1c(F)ccc(C(=O)N2CC[C@H](CO)[C@@H](O)C2)c1F,0.1381%
17,Cc1nc(CN(C)C(=O)CN(C)C)nc2c1CCC(=O)N2CCC(C)C,66.01%
18,CCN1CCC(NC(=O)CNC(C)Cn2cccn2)CC1 (stereo not drawn),5.956%
19,CC(OCC(F)(F)F)C(=O)N1CCN(S(C)(=O)=O)CC1 (stereo not drawn),-14.66%
20,CN1CCN(c2ccc3ccc(C(=O)N4CCCO4)cn23)CC1.O=C(O)C(F)(F)F,0.4274%
21,Cn1c(CO)cnc1SC(C(N)=O)c1ccccc1 (stereo not drawn),-6.292%
22,O=C(NCC(O)c1ccoc1)Nc1c(F)cccc1F (stereo not drawn),35.5%
